The results in this text go back to PubChem BioAssay (NCATS).

Inconclusive results are not listed. Where a call stands in place of a potency, no number is given. Values without a mark were called inactive. Active and inactive are the calls of the source. Calls follow the shape of the dose curve; as a rule, active = well fitted inhibition curve with a large enough effect; inconclusive = small, poorly fitted or top-dose-only effect; inactive = flat fitted curve, though single readings scatter.

In this experiment the target is Calcium and integrin-binding protein 1 (Homo sapiens) (UniProt Q99828). Kind of experiment: Primary qHTS for Identification of Calcium Integrin Binding Protein 1 (CIB1) Competitor (AID 1508620).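 Also: GST tagged CIB1 binding a fluorescein labelled alphaIIb integrin peptide tracer; top concentration of the series differs between compounds.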 The settings on record: CIB1-GST / FITC-alphaIIb peptide fluorescence polarization; series mostly up to 114 µM. The gist of the method: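 CIB1-GST (1 uM final) and compound incubated 15 min at room temperature before adding FITC-alphaIIb peptide tracer (100 nM final). Competition for binding read by fluorescence polarization (ex 480, em 540) after another 15 min at room temperature.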
Sequence of Calcium and integrin-binding protein 1 (Homo sapiens) (Q99828 whole entry, looked up): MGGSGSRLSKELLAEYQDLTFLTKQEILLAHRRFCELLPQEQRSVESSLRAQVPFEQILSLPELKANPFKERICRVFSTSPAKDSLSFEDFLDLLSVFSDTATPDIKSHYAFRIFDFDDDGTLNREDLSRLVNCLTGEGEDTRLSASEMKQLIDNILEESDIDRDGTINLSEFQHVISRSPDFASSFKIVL
For orientation: qHTS replaces the single test concentration by a dilution series.
On to `Cc1cccc(-c2[nH]ncc2-c2ccc(F)c(-c3cnn(CCO)c3)c2)n1`, for which the Potency entry is “inactive”.
Take `CC(C)CCCCC(=O)N[C@@H](CO)C(=O)N[C@@H](CC(C)C)C(=O)[C@@]1(CO)CO1`: the Potency result was “inactive”.
The same measure, in the same setting: the same measure for `C/C=C/[C@@H]1C=C[C@@H]2C[C@H](C)CC[C@H]2[C@]1(C)/C(O)=C1/C(=O)[C@@H](CO)N(C)C1=O`: “inactive”; for `CC(C)(O)C1CC(=O)C2(C)C(CCC3(C)C(c4ccoc4)OC(=O)C4OC432)C12CCC(=O)OC2` (centres undefined): “inactive”; for `NC(N)=N/N=C/c1ccccc1Cl`: “inactive”.
Regarding `CC(OC1OCCN(Cc2n[nH]c(=O)[nH]2)C1c1ccc(F)cc1)c1cc(C(F)(F)F)cc(C(F)(F)F)c1` (centres undefined), the Potency entry was “inactive”.
The same measure, in the same setting: with `COc1c(C)cc(NC(=O)c2nn(Cc3ccc(F)cc3)c3c2CN(C(=O)c2ccc[nH]2)C[C@]3(C)C(N)=O)cc1C` the entry was “inactive”; with `C/C=C\NC(=O)C1NC(=O)C(CC(N)=O)NC(=O)C(NC(=O)C(=O)C(C)CC)Cc2ccc(O)c(c2)-c2cccc3c2NC(=O)C3(O)C1O` (centres undefined), “inactive”.
Same read-out and setting: with `CC1=C2C[C@@]3(C)C(CCC[C@@H]3C)C(O)C2OC1=O` (some centres undefined) the entry was “inactive”.
Same read-out and setting: with `CC(=O)O[C@@H]1[C@@H](O)[C@H](O[C@@H]2[C@@H](O)[C@@H](O)[C@H](O[C@H]3[C@H](O[C@H]4[C@H](O[C@H]5CC[C@@]6(C)C(CC[C@]7(C)C6CC=C6[C@@H]8CC(C)(C)CC[C@]8(C(=O)O)CC[C@]67C)[C@]5(C)CO)O[C@H](CO)[C@@H](O)[C@@H]4O)OC[C@@H](O)[C@@H]3O)O[C@H]2C)OC[C@H]1O` (some centres undefined) the entry was “inactive”.
In the case of `CC(=O)O[C@@H]1[C@H](O[C@@H]2O[C@@H](CO)[C@H](O)[C@H]2O)[C@@H](O[C@@H]2O[C@@H](C)[C@H](O[C@@H]3OC[C@@H](O)[C@H](O)[C@H]3O)[C@@H](O)[C@H]2O)[C@H](OC(=O)[C@]23CCC(C)(C)C[C@H]2C2=CCC4[C@@]5(C)CC[C@H](O[C@@H]6O[C@H](C(=O)O)[C@@H](O)[C@H](O)[C@H]6O[C@@H]6O[C@H](CO)[C@H](O)[C@H](O)[C@H]6O)[C@@](C)(C=O)C5CC[C@@]4(C)[C@]2(C)C[C@H]3O)O[C@@H]1C` (some centres undefined), the activity change, negative = inhibition is 1.08% [at 12.4 µM].
For the compound `CC(=O)C1=CCC2C3CC=C4CC(O)CC(O)C4(C)C3C(O)CC12C` (centres undefined), the Potency result was “inactive”.
Turning to `COC1C(O)C(OC2CCC3(C)C(CCC45CCC6C7(COC(=O)C7)OC4(O)C6(C)CCC35)C2)OC(C)C1OC1OC(CO)C(OC2OC(CO)C(O)C(O)C2O)C(O)C1O` (centres undefined), the Potency entry is “inactive”.
As for `Cc1ccc(-c2ncc[nH]2)cc1NC(=O)c1ccc(OCc2ccccn2)cc1`, the Potency result is “inactive”.
On to `O=C([C@@H](Cc1cccc(C(F)(F)F)c1)NS(=O)(=O)c1cc(F)c2c(c1)CCNC2)N1CCCC1`, for which the Potency entry is “inactive”.
Turning to `CC1CCCC(O)CCC/C=C/c2cc(OS(=O)(=O)O)cc(O)c2C(=O)O1` (centres undefined), the Potency entry was “inactive”.
Same read-out and setting: with `CC(=O)C1(C)CCC2C3C=C(C)C4=CC(=O)CCC4(C)C3CCC21C` (centres undefined) the entry was “inactive”.
For the compound `O=C(NC[C@H]1CN(c2ccc(N3CCOCC3=O)cc2)C(=O)O1)c1ccc(Cl)s1`, the Potency result was “inactive”.
For `C/C=C/CCC1Cc2cc(O)c(CCCC)c(O)c2C(=O)O1` (centres undefined), the Potency entry is “inactive”.
Consider `CNCCN1CCC(c2cc(CN(C)C(=O)c3cccc(Oc4ccccc4)c3)ccn2)CC1`, for which the Potency result is “inactive”.
Same read-out and setting: the same measure for `CC[C@H](C)/C=C(C)/C=C/C1=CC2=CC(=O)[C@]3(C)OC(=O)[C@@H](C(C)=O)[C@@H]3C2=CO1`: “inactive”.
Still for that read-out and setting: the same measure for `O=C(Nc1cccc2cccnc12)c1ccc(N2C(=O)[C@@H]3C4C=CC(C4)[C@@H]3C2=O)cc1`: “inactive”; for `CC1(C)CC[C@]23CO[C@@]4(CCC5[C@@]6(C)CC[C@H](O[C@@H]7OC[C@H](O[C@@H]8O[C@H](CO)[C@@H](O)[C@H](O)[C@H]8O[C@@H]8OC[C@@H](O)[C@H](O)[C@H]8O)[C@H](O)[C@H]7O)[C@@](C)(CO)C6CC[C@@]5(C)[C@]4(C)CC2=O)[C@@H]3C1` (some centres undefined): “inactive”; for `CC(=O)OC(C)(C)/C=C/C(=O)[C@](C)(O)[C@H]1C(O)C[C@@]2(C)[C@@H]3CC=C4[C@@H](C=C(O[C@@H]5O[C@H](CO)[C@@H](O)[C@H](O)[C@H]5O)C(=O)C4(C)C)[C@]3(C)C(=O)C[C@]12C` (some centres undefined): “inactive”.
Regarding `CC(=O)OC1C(OC(=O)c2ccccc2)C2C(=C(C)CCC2(C)C)C23CCC(C)(C2)C(=O)CC13` (centres undefined), the Potency result was “inactive”.
`CC(C)=CCCC1(C)C2CCC1(C)C(O)C2` (centres undefined): the Potency result was “inactive”.
Still for that read-out and setting: the same measure for `CCC(C)/C=C(C)/C=C/C1=CC2=C(Cl)C(=O)C(C)(OC(C)=O)C(=O)C2(O)C(OC)O1` (centres undefined): “inactive”; for `CCC(C)C(=O)OC1C(C)C2(O)C(C=C(CO)CC3(O)C(=O)C(C)=CC32)C2C(C)(C)C12OC(=O)C(C)C` (centres undefined): “inactive”; for `COC(=O)CC(O)CC(O)/C=C/c1c(C)ccc2c1C(OC(C)=O)CC(C)C2` (centres undefined): “inactive”.
Take `Cc1cnc(-c2ccccc2C(C)C)nc1NCc1ccc(-n2ccnn2)cc1`: the Potency result was “inactive”.
As to `C=CCc1ccc(OC(C)Cc2ccc(OC)c(OC)c2)c(OC)c1` (centres undefined), the Potency result is “inactive”.
For the compound `C/C=C(/C)C(=O)OC1C=C2C3C(C)C(C)C(OC(=O)C(C)C(C)O)CC3(C)CCC2(C)C2(C)CC(OC(C)=O)C3C(C)(C)C(O)C(=O)CC3(C)C12` (centres undefined), the Potency entry is “inactive”.
Regarding `CC1(C)SCCN(S(=O)(=O)c2ccc(Oc3ccncc3)cc2)[C@H]1C(=O)NO`, the Potency entry is “inactive”.
The same measure, in the same setting: with `Cn1nc(C(C)(C)C)cc1C(=O)N[C@@H](Cc1cccc(Cl)c1)C(=O)NCC#N` the entry was “inactive”; with `C=C1CCC2C(C)(C)CCCC2(C)C1CC/C(C)=C\CO` (centres undefined), “inactive”.
The same measure, in the same setting: the same measure for `CNC(=O)c1cc(Oc2ccc(NC(=O)c3cccc(C(F)(F)F)c3)cc2)ccn1`: “inactive”.
Regarding `CC(CCC1(O)OC2CC3C4CC=C5C[C@@H](O[C@@H]6O[C@H](CO)[C@@H](O[C@@H]7O[C@@H](C)[C@H](O)[C@@H](O)[C@H]7O)[C@H](O)[C@H]6O[C@@H]6O[C@@H](C)[C@H](O)[C@@H](O)[C@H]6O)CC[C@]5(C)C4CC[C@]3(C)[C@@]2(O)[C@@H]1C)CO[C@@H]1O[C@H](CO)[C@@H](O)[C@H](O)[C@H]1O` (some centres undefined), the Potency entry is “inactive”.
Turning to `CCC/C=C/c1cc2c(C=O)c(O)c(CC=C(C)C)cc2o1`, the Potency result was “inactive”.
Regarding `CCC(C)C(=O)OC12C(OC(C)=O)C(C)C3(O)C(C=C(CO)CC4(O)C(=O)C(C)=CC43)C1C2(C)C` (centres undefined), the Potency result was “inactive”.
